# Laboratory results published in the supplement of paper PMC10646978.
# ± gives the standard deviation.
# Tests used:
# Conditions in all cases: modulator concentration 10 µM
# [1] = test system: RAW-Dual (murine macrophage reporter line); assay: NF-kB reporter (SEAP) activity fold change vs agonist alone; higher = enhanced NF-kB activity
# Procedure, shortened: (§1)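 RAW-Dual murine macrophage reporter cells were plated at 50 000 per well in 384-well plates, pin-transferred compound to 10 μM final, and pre-incubated for 1 hour at 37 °C before a PRR agonist was added and the cells incubated overnight. NF-κB activity was read from supernatant SEAP with QUANTI-Blue at 620 nm absorbance, and IRF activity from Lucia luciferase with QUANTI-Luc by luminescence. Each signal was expressed as fold change by dividing by the mean agonist-only control on the same plate. Two replicate plates were averaged, with errors obtained by propagation.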
# [2] = test system: RAW-Dual (murine macrophage reporter line); assay: IRF reporter (Lucia luciferase) activity fold change vs agonist alone; higher = enhanced IRF activity
# Procedure, shortened: as §1
# [3] = test system: RAW-Dual (murine macrophage reporter line); assay: viability score (confluency relative to resting cells, overnight) (fraction); higher = more viable, active = viable (0.7 or more)
# Procedure, shortened: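 Two confluency masks, generated with IncuCyte software over all imaged wells, were applied to IncuCyte images of RAW-Dual macrophages. The cells, in 384-well plates, had been exposed overnight to 10 μM final compound. The viability score is confluency as a fraction of resting cells, and a compound met the cutoff only with both masks above 70% of resting cells.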
# [4] = agonist: CpG ODN 1826 0.5 ug/mL
Compound,"NF-kB reporter [1, 4]",NF-kB reporter ([1]; agonist: LPS 0.1 ug/mL),NF-kB reporter ([1]; agonist: MPLA […]),IRF reporter ([2]; agonist: 3'3'-cGAMP 10 ug/mL),IRF reporter ([2]; agonist: LPS 0.1 ug/mL),IRF reporter ([2]; agonist: MPLA […]),viability score [3]
COc1cc2nc(N3CCN(C(=O)C4COc5ccccc5O4)CC3)nc(N)c2cc1OC.CS(=O)(=O)O (configuration not stated),0.103 ± 0.014,1.29 ± 0.2,1.2 ± 0.082,0.273 ± 0.017,1.44 ± 0.33,1.97 ± 0.15,0.914 (active)
Nc1ncnc2c1ncn2C1OC(COP(=O)(O)O)C(O)C1O (configuration not stated),1.9 ± 0.51,1.3 ± 0.089,1.55 ± 0.11,1.44 ± 0.052,1.19 ± 0.13,1.19 ± 0.14,0.97 (active)
COC(=O)COc1ccc2oc(=O)cc(-c3cc4cccc(OC)c4o3)c2c1,0.858 ± 0.065,1.06 ± 0.12,1.05 ± 0.025,0.928 ± 0.052,0.872 ± 0.084,1.04 ± 0.086,0.992 (active)
CN(C)CCOC(C)(c1ccccc1)c1ccccn1.O=C(O)CCC(=O)O (configuration not stated),0.876 ± 0.12,1.25 ± 0.39,0.954 ± 0.067,0.862 ± 0.029,1.41 ± 0.33,1.16 ± 0.15,1 (active)
COc1ccc(NC(=O)CN(c2ccc(C)c(C)c2)S(C)(=O)=O)cc1Cl,0.912 ± 0.096,1.14 ± 0.12,0.886 ± 0.032,0.857 ± 0.14,0.973 ± 0.045,0.858 ± 0.079,1 (active)
Cc1[nH]c(/C=C2\C(=O)Nc3ccccc32)c(C)c1CCC(=O)O,0.716 ± 0.18,0.853 ± 0.11,0.812 ± 0.048,0.618 ± 0.021,0.956 ± 0.24,0.98 ± 0.18,0.993 (active)
O=C(C=Cc1cccc([N+](=O)[O-])c1)NCCc1ccccc1,1.01 ± 0.17,1 ± 0.12,0.948 ± 0.12,0.963 ± 0.048,1.27 ± 0.24,1.32 ± 0.24,0.99 (active)
O=C(c1ccc(Cl)cc1)c1ccc(N2CCCCC2)c([N+](=O)[O-])c1,1 ± 0.17,1.11 ± 0.15,1.01 ± 0.097,0.957 ± 0.064,1.27 ± 0.27,1.33 ± 0.27,0.998 (active)
COc1cccc(-c2csc(C(C#N)=CNc3cc(Cl)ccc3OC)n2)c1,0.939 ± 0.096,1.06 ± 0.083,0.963 ± 0.093,0.964 ± 0.024,1.24 ± 0.21,1.01 ± 0.26,1.01 (active)
CN1C(=O)C(=NNC(=O)c2ccccc2Cl)c2cc(Br)cc(Br)c21,1.13 ± 0.091,0.997 ± 0.081,1.03 ± 0.057,0.897 ± 0.15,1.12 ± 0.078,1.01 ± 0.32,1 (active)
Cl.Fc1ccc([C@@H]2CCNC[C@H]2COc2ccc3c(c2)OCO3)cc1,0.575 ± 0.05,1 ± 0.051,1.23 ± 0.069,1.11 ± 0.072,1.05 ± 0.055,1.04 ± 0.2,0.253 (inactive)
Cc1ccc(C=Nc2ccc(-c3ccc(N=Cc4ccc(C)o4)c(C)c3)cc2C)o1,0.837 ± 0.066,0.984 ± 0.087,1.01 ± 0.053,0.773 ± 0.097,0.929 ± 0.041,0.894 ± 0.075,0.991 (active)
CC1CC(=O)C2=C(C1)OC(N)=C(C#N)C2c1ccc(Cl)cc1 (configuration not stated),0.905 ± 0.093,1.06 ± 0.075,0.928 ± 0.042,0.721 ± 0.03,1 ± 0.07,0.909 ± 0.13,0.992 (active)
NC(=O)CSc1nc(O)cc(=O)n1-c1ccccc1F,0.987 ± 0.16,1.06 ± 0.088,1.09 ± 0.11,0.978 ± 0.048,1.39 ± 0.26,1.23 ± 0.13,1.01 (active)
O=C(NCCc1csc(-c2ccc(F)cc2)n1)c1ccc(Br)cc1,0.825 ± 0.064,1.18 ± 0.089,1.19 ± 0.043,0.693 ± 0.027,1.07 ± 0.11,1.19 ± 0.15,0.999 (active)
O=C(Nc1ncc(S(=O)(=O)c2ccc([N+](=O)[O-])cc2)s1)c1cccs1,1.06 ± 0.11,1.09 ± 0.06,0.914 ± 0.06,0.987 ± 0.03,1.49 ± 0.27,1.18 ± 0.21,1.01 (active)
CN1CCN(c2nc3c(=O)[nH]cnc3n2C2OC(CO)C(O)C2O)CC1 (configuration not stated),0.979 ± 0.11,1.03 ± 0.071,0.904 ± 0.084,1.01 ± 0.089,1.22 ± 0.082,1.08 ± 0.25,1.01 (active)
CC(=O)Nc1ccc(S(=O)(=O)N2CCC(Oc3nc(C)cc(C)n3)C2)cc1 (configuration not stated),1.13 ± 0.099,1.03 ± 0.078,0.969 ± 0.033,0.988 ± 0.063,0.987 ± 0.057,0.932 ± 0.15,0.998 (active)
Cc1cc(C)c(NC(=O)COc2ccc(C)cc2C(C)(C)C)c(C)c1,0.975 ± 0.13,0.975 ± 0.06,0.962 ± 0.11,0.953 ± 0.029,1.14 ± 0.19,1.01 ± 0.23,1.01 (active)
Clc1cccc(C=Cc2nn3c(Cc4ccccc4)nnc3s2)c1,0.885 ± 0.04,0.927 ± 0.092,1.12 ± 0.06,0.86 ± 0.039,1.35 ± 0.24,1.44 ± 0.43,0.987 (active)
COC(CNC(=O)CSc1ccc(F)cc1)c1ccc(C)s1 (configuration not stated),1.07 ± 0.33,1.1 ± 0.067,1.05 ± 0.067,0.898 ± 0.03,1.06 ± 0.16,1.11 ± 0.1,0.985 (active)
FC(F)(F)c1ccnc(NC2CCN(c3ncnc4c3CCCC4)CC2)n1,0.884 ± 0.083,1.35 ± 0.11,1.86 ± 0.081,1.21 ± 0.069,1.65 ± 0.16,1.59 ± 0.18,0.318 (inactive)
Cc1cccc(C(=O)N2N=C(C3CCCCC3)CC2(O)C(F)(F)F)c1O (configuration not stated),0.735 ± 0.057,0.839 ± 0.064,0.955 ± 0.089,0.939 ± 0.046,1.4 ± 0.093,1.52 ± 0.14,1.01 (active)
N#Cc1cc2c(nc1N1CC(Cn3nc(C4CC4)ccc3=O)C1)CCC2,1.44 ± 0.078,1.21 ± 0.099,1.63 ± 0.24,0.866 ± 0.12,1.03 ± 0.17,1.18 ± 0.34,0.946 (active)
O=S(=O)(Nc1cccc2cccnc12)c1ccccc1,0.961 ± 0.13,0.597 ± 0.097,0.659 ± 0.053,1.04 ± 0.081,5.63 ± 1,1.32 ± 0.29,0.745 (active)
Cn1c(=O)c2c(ncn2CC(O)CO)n(C)c1=O (configuration not stated),1.02 ± 0.2,1.2 ± 0.35,1.08 ± 0.18,0.887 ± 0.066,1.32 ± 0.21,1.29 ± 0.23,0.996 (active)
